MITF primary: human MITF inhibition, primary screen. AlphaScreen MITF homodimerization, bead proximity signal. AID 1259374. inhibition, % at 2.6 µM. 650,000 tested, 0.91% active; in the data active = inhibition above about 50%;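 note: 0% = vehicle wells with protein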
Target sequence (O75030 whole entry, looked up): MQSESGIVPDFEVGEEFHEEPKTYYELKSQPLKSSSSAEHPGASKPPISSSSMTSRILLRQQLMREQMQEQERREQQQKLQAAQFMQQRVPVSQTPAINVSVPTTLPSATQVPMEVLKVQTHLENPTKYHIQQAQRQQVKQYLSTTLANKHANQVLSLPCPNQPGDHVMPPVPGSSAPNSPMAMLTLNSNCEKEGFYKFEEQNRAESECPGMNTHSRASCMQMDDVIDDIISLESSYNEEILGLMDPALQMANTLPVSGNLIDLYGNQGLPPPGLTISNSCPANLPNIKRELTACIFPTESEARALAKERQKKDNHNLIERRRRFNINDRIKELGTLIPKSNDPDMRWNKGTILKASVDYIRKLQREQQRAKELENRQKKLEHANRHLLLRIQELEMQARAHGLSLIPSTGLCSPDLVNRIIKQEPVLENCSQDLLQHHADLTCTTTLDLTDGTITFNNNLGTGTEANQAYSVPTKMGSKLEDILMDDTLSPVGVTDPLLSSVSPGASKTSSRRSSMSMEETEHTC
TEAD-YAP block: TEAD-YAP interaction inhibition; HEK-TIYL cells, TEAD-Gal4/YAP UAS-luciferase luminescence; 640,000 tested, 1.4% active; AID 1259422; inhibition, % at 9.12 µM; in the data active = inhibition above about 32%;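 note: 0% = median of test compound wells and 100% = reference inhibitor wells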
FBW7 activator: human FBW7 E3 ligase activation, primary screen; Q969H0; AlphaScreen FBW7–phospho-cyclin E peptide binding, activator screen; normalized activity (activation), % at 26.1 µM; 650,000 tested, 0.13% active; AID 1259310; in the data active = normalized activity above about 1.9%;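 note: purified mutant Fbw7 with reduced substrate affinity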
GPR151 ag: activates the human receptor GPR151 | PathHunter beta-arrestin GPR151 cells, luminescence | activation, % at 11.2 µM | 650,000 tested, 1% active | AID 1508602; in the data active = activation above about 4.9%;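 note: 0% = median of compound wells and 100% = cells with positive control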
* hit, by the source's call. A selection: hits, their analogues and other compounds. The true share with any hit is near 3.4%.

SMILES | MITF primary | TEAD-YAP block | FBW7 activator | GPR151 ag
CC(C)C1CCC(Nc2ncc(-c3cccc(C(=O)NCCN(C)C)c3)n3ccnc23)CC1 (stereo not drawn) | 9 | 39* | -1 | 1
Clc1ccccc1CN1c2ccccc2N(Cc2ccccc2Cl)C1c1ccccc1Cl | 6 | 81* | 1 | 1
COC(=O)c1cc(-c2c(C)nn(-c3ccccc3)c2C)n[nH]1 | -13 | -21 | 0 | 0
Cc1cccc(Nc2nc(-c3ccc(O)c(O)c3)cs2)c1 | 5 | -55 | 0 | -1
CCN1CCN(CCCOc2ccc(OCc3ccccc3)cc2)CC1 | 34 | -13 | 0 | 0
Cc1ccc(Nc2nc(NCc3ccco3)c3ccccc3n2)cc1 | 5 | 46* | 0 | 1
CSC1=C(C#N)C(c2ccccc2C)C2=C(CCCC2=O)N1 (stereo not drawn) | -8 | 39* | 0 | 3
COc1ccc(-c2nsc3c(N4CCCCC4)ncnc23)cc1 | -12 | 83* | 0 | -1
Cc1ccccc1C1C(C#N)=C(N)N(N2CCOCC2)C2=C1C(=O)CC(C)(C)C2 (stereo not drawn) | -1 | -10 | 0 | 1
Cc1cc(Nc2ccc3c(c2)OCO3)nc(Nc2nccc3ccccc23)n1 | 2 | 35* | 0 | 0
CNC(=O)CCCc1nnc2n(CCC(C)C)c(=O)c3sccc3n12 | 13 | 3 | 0 | -2
Clc1nc(Cl)nc(Nc2ccccc2)n1 | 5 | 12 | 2.2* | 1
Nc1cc(S(=O)(=O)O)c(O)c2c1C(=O)c1c(O)c(S(=O)(=O)O)cc(N)c1C2=O | 61* | 17 | -1 | -3
COc1cccc(CNC(=O)C(N)c2ccc(-c3ccncc3)cc2)c1 (stereo not drawn) | 12 | -10 | 1 | -1
Cc1ccc(CNC(=O)C2CCN(C(=O)c3ccc(C)cc3)CC2)cc1 | 3 | 3 | 0 | -1
c1cc(OC2CCNCC2)cc(-c2ccco2)c1 | -5 | -1 | 0 | -1
O=C(CN1CC[n+]2c(-c3cccs3)csc21)c1ccccc1 | 9 | 32* | 0 | 0
Oc1c(C(c2ccc(C(F)(F)F)cc2)N2CCCCC2)ccc2cccnc12 (stereo not drawn) | 9 | 83* | 0 | -1
Clc1ccc(-c2c[n+]3c(n2-c2ccccc2)CCC3)cc1 | 2 | 12 | 0 | 0
O=S(=O)(Nc1cccc2cccnc12)c1ccc2ccccc2c1 | 13 | 16 | -1 | 0
CCn1c(=O)cc(N2CCN(c3cccc(Cl)c3)CC2)[nH]c1=O | -6 | 68* | 0 | 0
CN1CCN(CC(O)Cn2cc(/C=C/C(=O)c3cccs3)c3ccccc32)CC1 (stereo not drawn) | 5 | 12 | 0 | -3
O=C(Nc1cccc(I)c1)c1cc([N+](=O)[O-])ccc1Cl | 8 | 45* | 1 | 0
CCCNC(=O)C/C(C)=N/NC(=O)c1ccc(OC)c(OC)c1 | -11 | 34* | 0 | -1
COc1ccc(CCNc2nc(NCCN3CCOCC3)nc3c2ncn3-c2ccsc2)cc1 | 8 | 5 | 0 | 0
SMILES | MITF primary | TEAD-YAP block | FBW7 activator | GPR151 ag
CCN(CC)C1=CC(=[N+]2CCCC2)CC(C)(C)C1 | 10 | 60* | 0 | 1
CC(C)(C)/C(=C\c1nc2ccccc2[nH]c1=O)NN | 3 | 81* | 0 | -6
Cc1ccc(-c2n[nH]c(CNC(=O)c3cccnc3)n2)cc1 | -12 | -2 | 0 | 1
CCN(CC)C(=O)N1c2ccccc2C=Cc2ccccc21 | -2 | 62* | 0 | 0
CCC1CCCCN1S(=O)(=O)c1ccc(C(=O)Nc2nc3c(s2)CCCC3)cc1 (stereo not drawn) | -2 | -3 | 0 | 2
Cc1ccc(S(=O)(=O)Nc2ccccc2C(=O)Nc2nc(-c3ccc(F)cc3)cs2)cc1 | 0 | 54* | 0 | 2
O=C(COc1ccccc1)Nc1cc([N+](=O)[O-])ccc1O | 3 | 56* | 0 | -8
C=CCOc1c(Cl)cc(/C=c2\sc3n(c2=O)C(c2ccc(OCC)cc2)C(C(=O)OCC)=C(C)N=3)cc1Cl (stereo not drawn) | 7 | -1 | 0 | 0
COc1ccc(CN2CCN(C(=O)c3cccc(F)c3)CC2)cc1OC | 31 | -1 | 0 | 0
COc1ccc(-c2cnc3ccc(NCc4ccco4)nn23)cn1 | -6 | 4 | 0 | 0
CC1=C(C(=O)Nc2cccc(F)c2)C(c2ccsc2)C2=C(CC(C)(C)CC2=O)N1 (stereo not drawn) | 0 | 54* | 0 | -1
O=C(Nc1ccc(Br)cc1C(=O)c1ccccc1)c1ccc(Nc2nc(-c3ccccc3)c3cc(Cl)ccc3n2)cc1 | 14 | -10 | 0 | 2
O=c1[nH]c(=S)[nH]c(O)c1C=Nc1cc(Cl)ccc1Cl | 7 | -1 | 0 | 2
